Common to all, as to experiment: NCI-60 one-dose screen, 48 h (100 = growth as untreated, 0 = no growth, -100 = all killed)
Common to all, as to conditions: 10 µM unless noted

The test system of test [1] is NCI-H23 lung.
For test [2], the system named is NCI-H226 lung.
The subject of test [3] is NCI-H322M lung.
The subject of test [4] is HOP-62 NSCLC.
The test system of test [5] is NCI-H460 lung.
The subject of test [6] is A549/ATCC NSCLC.
For test [7], the system named is 786-0 renal.
The test system of test [8] is COLO 205 colon.
Test [9] relates to DU-145 prostate.
The subject of test [10] is K-562 leukemia.
Test [11] relates to MALME-3M melanoma.
Test [12] relates to MDA-MB-231 breast.
For test [13], the system named is RXF 393 renal.
In test [14] the test system is SF-268 CNS.
Test [15] concerns SF-295 CNS.
The subject of test [16] is SF-539 CNS.
The test system of test [17] is UACC-257 melanoma.
Test [18] concerns M14 melanoma.
The subject of test [19] is HOP-92 NSCLC.
Test [20] relates to NCI-H522 lung.

The panel holds about 83,000 compounds, 20% with a hit somewhere; the sample as a whole holds those more often.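 Method: cells in 96-well plates; compound added at one concentration; 48 h incubation; percent growth measured; values under 10 scored active.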 A number with no mark means an inactive call. Activity calls are given as the source filed them.

With `C=CCOC(=O)C1=C(C)NC(=O)NC1c1c(Cl)n(C)c2ccccc12` (stereo unspecified), the growth was 88.3% in [1]; 97.8% in [2]; 96.9% in test [3]; 92.9% in test [4]; 106% in test [5]; 103% in [6]. In addition, the growth in test [7] was 91.3%; in test [8], 111%; in [9], 107%; in test [10], 106%; in test [11], 105%; in [12], 96%. Besides, the growth is 100% in test [13]; 95.4% in test [14]; 99.4% in test [15]; 93.5% in [16]; 99.4% in [17]; 95.3% in test [18].

As to `CC(C)=CC(=O)N[C@@H]1CC2CCC3C(CC[C@@]4(C)C3CC[C@@H]4C(C)N(C)C)[C@@]2(C)C[C@@H]1O` (stereo partly specified), the growth in test [1] was 43.8%; in [2], 89.1%; in [3] it was 104%; in test [4] it was 56.4%; in [19] it was 40.6%; in [20], 83%. In addition, the growth in test [6] is 74.5%; in test [7], 58.5%; in test [8], 14.8%; in test [9], 74.1%; in test [10] it was -17.1% (active); in [11] it was 32.3%. Also, the growth in test [12] is 74.6%; in test [13], 20.6%; in test [14], 32.3%; in [15], 11.1%; in [16] it was -19.5% (active); in test [17] it was 31.2%. Further, in [18], the growth is 47.3%.

As for `COc1ccc2nc(Cl)c(/C=C/C(=O)c3ccc(NC(=O)CSc4nnc(-c5ccc(Cl)c(Cl)c5)n4-c4ccccc4)cc3)cc2c1`, the growth is 96.5% in [1]; 96.8% in test [2]; 93.6% in test [3]; 83.2% in test [4]; 67.8% in test [19]; 74.1% in test [20]. For the same molecule, the growth is 69.7% in [6]; 92.3% in test [7]; 101% in [8]; 98.2% in test [9]; 87.2% in test [10]; 92.3% in test [11]. For the same molecule, the growth is 89.3% in [12]; 91.8% in [13]; 89.1% in test [14]; 94% in test [15]; 105% in test [16]; 81.1% in test [17]. Further, the growth in [18] was 91.7%.

On to `CCOC(=O)c1c(NC(=O)c2ccc(C(C)(C)C)cc2)sc2cc(O)ccc12`, for which the growth in test [1] was 89.8%; in [2], 87.9%; in test [3] it was 87.1%; in test [4], 95.8%; in [20], 96.1%; in [6] it was 91.9%. In addition, the growth in test [7] is -92% (active); in test [8], 110%; in test [9], 97.7%; in [10] it was 43.4%; in test [11] it was 98.7%; in [12] it was 110%. Also, the growth was 115% in test [13]; 102% in test [14]; 105% in [15]; 90.9% in test [16]; 97.3% in test [17]; 86.6% in test [18].

As for `O=C1Nc2ccccc2C2c3cccn3-c3ccccc3N12` (stereo unspecified), the growth is 81% in test [1]; 89.5% in test [2]; 83% in test [3]; 58.2% in [4]; 8.49% (active) in [20]; 61.7% in [6]. Further, the growth is 87.8% in test [7]; 60.5% in [8]; 94.8% in [9]; 23.9% in [10]; 71.7% in test [11]; 47.1% in [12]. Also, the growth in [13] is 51.7%; in test [14] it was 79%; in test [15] it was 78.6%; in test [16] it was 83.2%; in test [17], 77.6%; in test [18], 53%.

On to `CCCCCCCCn1ccc2cc(NC(=O)Cn3cc(CN4CCC(C)CC4)nn3)ccc21`, for which the growth in test [1] was 79.4%; in test [2], 69.9%; in test [3] it was 28.6%; in test [4], 72.4%; in test [19] it was 21.8%; in [20], 18.7%. In addition, the growth is 21.1% in [6]; 0.91% (active) in test [7]; -74.4% (active) in [8]; 42.3% in test [9]; -25.6% (active) in test [10]; -70.5% (active) in [11]. The growth in test [12] was 9.71% (active); in [13] it was 24.8%; in test [14], 32.8%; in test [15], -74.3% (active); in [16], 11.5%; in test [17], -35.8% (active). For the same molecule, the growth in [18] is -65.2% (active).

Take `CN1CCN(CCCOC(=O)c2c3c(n4ccccc24)C(=O)c2ncccc2C3=O)CC1`: the growth was -30.6% (active) in [1]; 15.7% in [2]; 28.5% in test [3]; -34.9% (active) in test [4]; 14.8% in test [19]; -87.1% (active) in test [20]. Moreover, the growth was -47.9% (active) in test [6]; 1.4% (active) in test [7]; -93.2% (active) in test [8]; -66.5% (active) in [9]; -30.4% (active) in [10]; -59.7% (active) in test [11]. Further, the growth is 20% in test [12]; -2.1% (active) in [13]; 5.69% (active) in test [14]; -5.73% (active) in test [15]; -13.1% (active) in test [16]; -34.2% (active) in [17]. For the same molecule, the growth in test [18] is -86.1% (active).

With `Cn1cc(C(=O)c2nc(-c3c[nH]c4ccc(Br)cc34)no2)c2cc(Br)ccc21`, the growth in [1] was 83%; in [2] it was 102%; in test [3], 73.4%; in test [4], 78.4%; in [19], 83.9%; in [20] it was 84.2%. Also, the growth in test [7] was 99.4%; in test [8], 93.3%; in test [9] it was 3.08% (active); in [10] it was 37.7%; in test [11], 43.7%; in test [12], 45.9%. In addition, the growth was 96.4% in [13]; 55.9% in test [14]; 88.4% in test [15]; 88.7% in test [16]; 109% in [17]; 47% in [18].

For `C#CCOc1ccc2ncnc(Nc3cccc(NC(=O)CCl)c3)c2c1`, the growth in test [1] is 73.5%; in test [2], 88.3%; in test [3] it was 92.1%; in test [4], 93.2%; in [19], 85%; in [20], 38.9%. Moreover, the growth in [6] was 67%; in test [7], 72.6%; in [8], 96.7%; in test [9], 74%; in test [10], 55.2%; in test [11], 71.9%. In addition, the growth was 73.7% in test [12]; 79.6% in test [13]; 60.6% in [14]; 106% in test [15]; 84.4% in test [16]; 80.3% in [17]. Also, in test [18], the growth was 77.1%.

On to `C=CC(=O)N1CCN(c2ccc3cccc(NC(=O)c4cnc(C)cn4)c3n2)CC1`, for which the growth in test [1] is 66.7%; in test [2], 42.9%; in test [3], 21.2%; in test [4], 41.1%; in test [5], 34.7%; in [20] it was 10.4%. Further, the growth in test [6] is 27.3%; in test [7], 24.8%; in [8], 59.3%; in test [9], 29.1%; in test [10] it was 36.5%; in [11], 30.5%. Further, the growth was 36.7% in test [12]; 11.4% in [13]; 37.6% in test [14]; 61.5% in [15]; 35.1% in test [16]; 37.2% in [17]. The growth in [18] is 41.2%.

On to `COc1cc2cc(Oc3ccc(NC(=O)Nc4ccccc4)cc3)c(C)nc2cc1OCCN1CCCCC1`, for which the growth in [1] is 96.5%; in test [2] it was 99.8%; in test [3] it was 114%; in test [4], 94.9%; in [19] it was 55.7%; in test [20] it was 106%. Further, the growth in test [6] was 78.6%; in test [7], 68.3%; in test [8], 69.3%; in test [9], 89.6%; in test [10], -45.6% (active); in test [11], -75% (active). The growth in [12] was 85.7%; in [13], 53.5%; in test [14] it was 83.5%; in [15], 100%; in [16], -80.4% (active); in test [17], 84%. For the same molecule, in test [18], the growth is -90.1% (active).

With `CC[C@H](CC[C@@H](C)[C@H]1CC[C@H]2[C@@H]3CC[C@@H]4CC(=O)/C(=C\c5ccncc5)C[C@]4(C)[C@H]3CC[C@]12C)C(C)C`, the growth in test [1] is 99.4%; in test [2] it was 103%; in [3], 98.3%; in [4], 99.3%; in test [5], 109%; in test [20], 95.3%. Further, the growth is 99.2% in test [6]; 95.7% in test [7]; 107% in test [8]; 109% in [9]; 97% in test [10]; 100% in test [11]. The growth was 104% in test [12]; 109% in [13]; 107% in test [14]; 99.2% in [15]; 103% in test [16]; 106% in test [17]. Moreover, the growth in test [18] is 104%.

Turning to `Cc1nn(-c2ccccc2)c(/N=C/N(C)C)c1/C=C/C(=O)c1ccc(Cl)cc1`, the growth in test [1] was 96.9%; in test [2] it was 98.3%; in test [3], 101%; in test [4], 93.2%; in test [19], 78%; in [20], 78.4%. Also, the growth was 108% in test [6]; 103% in test [7]; 110% in test [8]; 122% in test [9]; 59.6% in test [10]; 90.1% in test [11]. Also, the growth is 77.2% in [12]; 97.8% in test [13]; 118% in [14]; 106% in test [15]; 101% in test [16]; 119% in test [17]. Besides, the growth in test [18] is 94.7%.

Take `CN(C)c1ccc(C(=NO)c2ccc(N(C)C)cc2)cc1`: the growth was 47.3% in test [1]; 78.5% in test [2]; 81.3% in test [3]; 46.2% in test [4]; 37.8% in test [19]; -25.8% (active) in [20]. The growth is 31.4% in test [6]; 57.3% in test [7]; 42.8% in test [8]; 56% in test [9]; 17% in test [10]; 29.8% in [11]. Further, the growth in test [12] is 63.5%; in [13], 33.5%; in [14], 50.6%; in test [15] it was 3.86% (active); in [16] it was 33.7%; in [17] it was 41.4%. The growth in [18] is 17.4%.

For the molecule `CCN1C(=S)N(CC)C2C1NC(=S)N2/N=C/C=C/c1ccccc1OC` (stereo unspecified), the growth is 24.1% in test [1]; 57% in [2]; 45.2% in [3]; 39.2% in test [4]; 74.6% in test [19]; -11.3% (active) in test [20]. Also, the growth in test [6] is 17.7%; in [7], 35.6%; in test [8], 10%; in [9], 13.9%; in [10], 10.2%; in [11], 53.5%. Besides, the growth was 11.5% in test [12]; 20.4% in [13]; 56.4% in test [14]; 12.4% in [15]; -18.5% (active) in test [16]; 53.6% in test [17]. In addition, in test [18], the growth is 10.3%.

The values above are taken from PubChem BioAssay (NCI).
